Assay results reported in PubChem BioAssay AID624330 (Southern Research Specialized Biocontainment Screening …, 2012).
“And” between values parts separate entries of the source, which are not always exact repeats. Equal values may be shown once. The whole screen tested about 340,000 compounds, of which about 2,100 (0.62%) were called active.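 The calls were made as follows: active = first-screen hits whose inhibition reached a set limit at any dose in the follow-up dose series; inconclusive = inhibition above the set first-screen limit but never retested; inactive = the rest.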 These entries were drawn from the full list. Results with a measured potency or affinity are listed apart.

These compounds were tested against Rac GTPase-activating protein 1 (Homo sapiens) (UniProt Q9H0H5) (assay: MgcRacGAP GTPase-activating activity inhibitors, confirmation, biochemical, ADP Hunter fluorescence, primary and confirmatory (AID 624330;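 also: fluorescence reports GDP produced by GAP-driven GTP hydrolysis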)). Details: MgcRacGAP-stimulated Rac1 GTP hydrolysis, at 30 µM, hits give high values, GST-tagged Rac1 F28L mutant substrate.
Sequence of Rac GTPase-activating protein 1 (Homo sapiens) (Q9H0H5 whole entry, looked up): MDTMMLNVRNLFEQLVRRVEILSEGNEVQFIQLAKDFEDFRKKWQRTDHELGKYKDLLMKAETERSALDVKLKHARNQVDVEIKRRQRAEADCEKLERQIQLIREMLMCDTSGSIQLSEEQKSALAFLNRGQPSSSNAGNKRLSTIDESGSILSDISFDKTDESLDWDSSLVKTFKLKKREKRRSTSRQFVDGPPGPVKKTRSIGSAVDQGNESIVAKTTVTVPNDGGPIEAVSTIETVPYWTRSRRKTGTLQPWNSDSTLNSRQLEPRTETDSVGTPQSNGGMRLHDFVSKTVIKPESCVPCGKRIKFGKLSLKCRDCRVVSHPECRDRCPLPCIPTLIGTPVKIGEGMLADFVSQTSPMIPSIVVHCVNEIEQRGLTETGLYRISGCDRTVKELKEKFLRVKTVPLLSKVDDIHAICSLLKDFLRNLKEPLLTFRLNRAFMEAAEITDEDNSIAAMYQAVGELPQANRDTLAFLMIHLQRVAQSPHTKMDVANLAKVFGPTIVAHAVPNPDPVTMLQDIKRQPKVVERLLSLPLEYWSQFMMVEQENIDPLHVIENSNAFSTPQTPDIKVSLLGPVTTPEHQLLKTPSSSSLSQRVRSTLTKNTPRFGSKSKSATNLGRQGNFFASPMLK

Structure (SMILES)	inhibition
COc1ccc(C(=O)NCC(=O)N/N=C(\C)c2ccco2)cc1OC	-0.25% (inactive)
CCOC(=O)CNc1nc(Cl)nc(Nc2ccc(Cl)cc2)n1	-8.39% (inactive)
CCCCn1nnc(N(C(=O)c2cccs2)C(=O)c2cccs2)n1	-4.48% (inactive)
CC(C)CC(=O)NC(=S)Nc1ccc(N2CCOCC2)c(Cl)c1	2.66% (inactive)
S=C(c1ccc(-c2ccc(Cl)cc2Cl)o1)N1CCCCC1	10.8% (inactive)
O=C(COc1ccc(Cl)cc1)NNC(=O)c1ccncc1	8.55% (inactive)
Cc1ccc(NC(=O)c2sccc2C)cc1S(=O)(=O)N(C)C	11.1% (inactive)
COc1ccc2c(c1)C1NC(=S)N[C@@](C)(O2)C1C(=O)Nc1ccccc1 (stereo partly specified)	9.66% (inactive)
COc1nn(CC(=O)N2N=C(C(F)F)CC2(O)C(F)F)cc1[N+](=O)[O-] (stereo unspecified)	5.35% (inactive)
CC(C)CN1CCC(=O)N([C@H](CN=[N+]=[N-])Cc2ccccc2)CC1	7.37% (inactive)
O=C(NN=Cc1cc([N+](=O)[O-])ccc1O)c1cccc2ccccc12	4.07% (inactive)
O=C(N/N=C/c1ccccc1O)NC12CC3CC(CC(C3)C1)C2	7.17% (inactive)
COc1ccc(/C=N/NC(=O)NC23CC4CC(CC(C4)C2)C3)c(OC)c1	0.89% (inactive)
COc1ccccc1N1CCN(C2CCCN(C(=O)c3ccsc3)C2)CC1 (stereo unspecified)	9.49% (inactive)
Cc1nnc(SCC(=O)NNC(=O)COc2ccc(Cl)cc2)s1	3.46% (inactive)
CCN(CC)c1ccc(C(=O)NN)cc1	10% (inactive)
CCN(CC)c1ccc(C(=C2C=CC(=[N+](CC)CC)C=C2)c2ccc(S(=O)(=O)O)cc2S(=O)(=O)[O-])cc1	25.4% (inactive)
CCN(CC)c1ccc(C(=S)NCc2ccccc2)cc1	9.69% (inactive)
CCN(CC)c1ccc(C(=O)NNC(=O)CCNC(=O)c2ccccc2)cc1	7.48% (inactive)
CC(C)(/C=N/NC(=O)CSCc1ccccc1Cl)CCC#N	4.57% (inactive)
Cc1nc(NC(=O)C2CC2)sc1C(=O)Nc1ccccc1	12.6% (inactive)
CCc1ccc(NS(=O)(=O)c2ccc3[nH]c(=O)[nH]c3c2)cc1	-4.35% (inactive)
Cn1c(SCC(=O)NC2CCS(=O)(=O)C2)nnc1-c1ccco1 (stereo unspecified)	-3.56% (inactive)
O=C(CCNC(=O)c1ccccc1)NC1CCCc2ccccc21 (stereo unspecified)	6.57% (inactive)

Structure (SMILES)	inhibition
Cc1ccc(S(=O)(=O)NCCc2ccncc2)cc1[N+](=O)[O-]	2.26% (inactive)
CCN(CC)S(=O)(=O)c1cccc(-c2n[nH]c(=S)n2/N=C/c2ccc(Br)cc2)c1	12.8% (inactive)
CCN(CC)S(=O)(=O)c1cccc(-c2n[nH]c(=S)n2/N=C/c2ccc(OC)cc2)c1	8.14% (inactive)
CC(=O)Nc1ccc(Oc2ccc(-c3noc(C)n3)cc2)cc1	10.9% (inactive)
CC(NC(=O)Cc1cccc(C(F)(F)F)c1)c1ccc(F)cc1 (stereo unspecified)	0.98% (inactive)
CCOC(=O)c1sc(NC(C)=O)nc1C	6.36% (inactive)
CCOC(=O)c1c(C)nsc1NC(=O)C1CCCCC1	-1.81% (inactive)
CCOC(=O)c1sc(NC(=O)CC)nc1C	7.69% (inactive)
CCOC(=O)c1c(C)nsc1NCc1ccccc1	10.9% (inactive)
O=C(NCCO)c1ccc(-c2nnc(N3CCOCC3)c3ccccc23)cc1	1.36% (inactive)
O=C1CCc2cc(S(=O)(=O)Nc3ccc(F)cc3)cc3c2N1CC3	6.87% (inactive)
N=C(N)c1ccccc1	2.01% (inactive) and 4.94% (inactive)
N=C(N)c1ccc(O)cc1	3.97% (inactive)
O=[N+]([O-])/C=C\c1ccc(N2CCOCC2)cc1	24% (inactive)
O=[N+]([O-])c1ccc(C=CC=Cc2ccccc2)cc1	5.54% (inactive)
O=[N+]([O-])/C=C/c1cn(Cc2ccccc2)c2ccccc12	4.89% (inactive)
Cc1cccc(Cn2cc(/C=C/[N+](=O)[O-])c3ccccc32)c1	3.28% (inactive)
CS(=O)(=O)N(CC(=O)NCCSCc1ccco1)c1ccc(Cl)cc1	5.58% (inactive)
Cc1ccc(N(CC2CO2)S(=O)(=O)c2ccc([N+](=O)[O-])cc2)cc1 (stereo unspecified)	4.81% (inactive)
COC(=O)c1ccc(NC(=O)C2CCN(C(=O)Nc3ccccc3)CC2)cc1	5.55% (inactive)
O=[N+]([O-])c1ccc(N2CCCC2)c([N+](=O)[O-])c1	6.43% (inactive)
O=[N+]([O-])c1cc(C(F)(F)F)ccc1N1CCN(CCO)CC1	4.15% (inactive)
Cc1nn(CC(=O)Nc2ccc3c(c2)OCCO3)c(C)c1[N+](=O)[O-]	0.26% (inactive)
CCOC(=O)/C=C/c1cnn(-c2ccccc2)c1	6.95% (inactive)

Structure (SMILES)	inhibition
O=C(O)/C=C/c1cnn(-c2ccccc2)c1	2.55% (inactive)
CCN=C1S/C(=C\c2cc(Cl)c(OC)c(OC)c2)C(=O)N1CC	4.7% (inactive)
O=C(NNS(=O)(=O)c1ccc(F)cc1)c1ccc(O)cc1	6.98% (inactive)
COc1ccc(Cn2nnnc2CN2CCOCC2)cc1	7.47% (inactive)
CCOC(=O)Cn1nnnc1CN1CCN(c2ccc(OC)cc2)CC1	14.7% (inactive)
C=CCN(c1ccccc1)S(=O)(=O)c1cccc(C(=O)Nc2ncccc2O)c1	-0.92% (inactive)
Cc1ccc(N(C(=O)Cn2nnc(-c3ccccc3F)n2)C(C(=O)NC2CCCC2)c2ccncc2)cc1 (stereo unspecified)	6.05% (inactive)
COc1ccc(OC)c(-c2csc(NC(=O)COC(=O)c3ccc(NC(=O)CC#N)cc3)n2)c1	5.16% (inactive)
Cc1cc(C(=O)NC(C)C2CCCO2)cs1 (stereo unspecified)	-7.59% (inactive)
CCCn1c(=O)c2ccccc2n2c(SCC(N)=O)nnc12	18.7% (inactive)
CCCn1c(=O)c2ccccc2n2c(SCCOc3ccccc3)nnc12	4.68% (inactive)
Cc1ccc(NC(=O)CN(C)S(=O)(=O)c2ccc3c(c2)n(C)c(=O)c(=O)n3C)cc1	7.39% (inactive)
CCOC(=O)C(=NC(C)CC)NNc1ccc(Br)cc1 (stereo unspecified)	9.58% (inactive)
O=C(CN1CCN(C(=O)c2ccco2)CC1)Nc1cccc([N+](=O)[O-])c1	4.6% (inactive)
O=[N+]([O-])c1cccc(CN2CCCCCC2)c1	10.9% (inactive)
O=[N+]([O-])c1ccc(S(=O)(=O)N2CCN(Cc3ccco3)CC2)cc1	15.9% (inactive)
O=C(c1ccco1)N1CCN(Cc2cccc(F)c2)CC1	14.6% (inactive)
O=[N+]([O-])c1cccc(CN2CCN(c3ncccn3)CC2)c1	25.4% (inactive)
O=[N+]([O-])c1ccc(N2CCN(Cc3cccc([N+](=O)[O-])c3)CC2)cc1	0.8% (inactive)
O=C(c1c(Cl)cccc1Cl)N1CCCCCC1	7.13% (inactive)
O=C(c1c(Cl)cccc1Cl)N1CCN(c2ncccn2)CC1	14.4% (inactive)
C[C@H](NC(=O)C1CC(=O)N(c2ccc3c(c2)OCCO3)C1)C(=O)N1CCCCC1 (stereo partly specified)	7.93% (inactive)
CCC(CC)NC(=O)COC(=O)c1cc(Br)ccc1Cl	7.43% (inactive)
CC(C)NC(=O)CN(Cc1ccc(F)cc1)C(=O)CCC(=O)Nc1ccccn1	4.82% (inactive)

Structure (SMILES)	inhibition
CC(=O)c1ccc(N=Nc2ccc(C)cc2)cc1	3.59% (inactive)
COc1ccc(C(C)=O)cc1CN1C(=O)NC2(CCCCCC2)C1=O	-0.57% (inactive)
Cc1ccc(S(=O)(=O)N(C)CCN(C)S(=O)(=O)c2ccc(C)cc2)cc1	6.45% (inactive)
Cc1cccc(OCC(=O)N(Cc2ccc(F)cc2)C2CCS(=O)(=O)C2)c1C (stereo unspecified)	9.11% (inactive)
O=C(N/N=C/C(Cl)=C/c1ccccc1)c1ccccn1	2.22% (inactive)
COc1ccc(-c2csc3nc(C)n(-n4cccc4)c(=O)c23)cc1OC	2.59% (inactive)
CCCCOC(=O)C1=C(C)Nc2ncnn2C1c1ccc(OCC)c(OC)c1 (stereo unspecified)	4.44% (inactive)
O=C(NC(=S)Nc1ccc(F)cc1)C1CCCCC1	6.1% (inactive)
COC(=O)c1ccc(NC(=S)Nc2ccc3ccccc3c2)cc1	15.3% (inactive)
O=C(NNC(=O)C1CC=CCC1)c1ccccc1O (stereo unspecified)	-10.1% (inactive)
COC(=O)c1ccc(NC(=S)Nc2ccccc2)cc1	5.58% (inactive)
O=C(Nc1nccs1)C1CC=CCC1 (stereo unspecified)	0.32% (inactive)
CC(=O)Nc1ccc(NC(=S)NC(=O)C2CCCC2)cc1	9.09% (inactive)
Cc1nn(Cc2ccccc2)c(C)c1NC(=O)CSc1nnc(-c2cc(Cl)ccc2O)n1C	3.78% (inactive)
COc1ccccc1-c1nnc(SCC(=O)c2c(N)n(C3CC3)c(=O)[nH]c2=O)o1	4.98% (inactive)
O=C(CCC1CCCN(C(=O)c2ccc3c(c2)OCO3)C1)NCc1ccc(F)c(F)c1 (stereo unspecified)	6.44% (inactive)
CCCC(=O)Nc1c(-c2ccccc2)c(=O)c(C)nn1-c1ccccc1	-2.47% (inactive)
Cc1cccc(NC(=O)CSCc2cc(=O)n3c(C)csc3n2)c1C	-9.75% (inactive)
CCOCCCNCC(=O)NC1(C)C2CCC(C2)C1(C)C (stereo unspecified)	14.5% (inactive)
CCOCCCNC(=O)C(=O)NCCCOCC	6.87% (inactive)
CC(NC(=O)CNC(=O)c1cccc(Cl)c1)c1ccccc1 (stereo unspecified)	0.16% (inactive)
CCCCNc1c(-c2ccc(-c3ccc(C(C)=O)cc3)c(OC)c2)nc2cc(C)ccn12	4.91% (inactive)
Cc1c(Cc2ccccc2)c(=O)oc2c(C)c(OCC(=O)N[C@@H](Cc3ccccc3)C(=O)O)ccc12	1.68% (inactive)
C[C@@H]1CN([C@@H](C)CO)C(=O)c2cc(NC(=O)Nc3ccc4c(c3)OCO4)ccc2O[C@H]1CN(C)S(=O)(=O)c1cn(C)cn1	11.5% (inactive)
